From PubChem BioAssay (NCI)
The panel holds about 83,000 compounds, 20% with a hit somewhere; the sample as a whole holds those more often.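 Treatment: one concentration, 48 hours, 96-well format. Scoring: percent growth, with anything below 10 considered active.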 A number with no mark means an inactive call. The source made the active and inactive calls.

Legend:
Assay in all cases: NCI-60 one-dose screen, 48 h (100 = growth as untreated, 0 = no growth, -100 = all killed)
Settings in all cases: 10 µM unless noted
T-47D breast = test system: T-47D breast
BT-549 breast = test system: BT-549 breast
MDA-MB-435 melanoma = test system: MDA-MB-435 melanoma
SW-620 colon = test system: SW-620 colon
MCF7 breast = test system: MCF7 breast
HCT-116 colon = test system: HCT-116 colon
HCC-2998 colon = test system: HCC-2998 colon
KM12 colon = test system: KM12 colon

Row | Compound | growth (T-47D breast) | growth (BT-549 breast) | growth (MDA-MB-435 melanoma) | growth (SW-620 colon) | growth (MCF7 breast) | growth (HCT-116 colon) | growth (HCC-2998 colon) | growth (KM12 colon)
1 | C[C@@H]1CC[C@@H]2[C@@H]1[C@H](OC(=O)/C=C/c1ccccc1)[C@]1(c3ccccc3)C[C@@H](OC(=O)CO)[C@@]2(C)O1 | 89.5% | 17.1% | 99.2% | 96.6% | 84.3% | 89.5% | 99.4% | 96%
2 | COc1ccc2[nH]c(=O)c(/C=C/C(=O)c3ccc(Nc4nccc(-c5ccc6ccccc6c5)n4)cc3)cc2c1 | 97.2% | 98.9% | 108% | 97.1% | 92.8% | 91.1% | 104% | 93.3%
3 | COc1ccc(C2Nc3ccccc3-n3cccc32)cc1 (stereo not drawn) | 84.2% | 97.1% | 103% | 100% | 95.7% | 94% | 103% | 98.7%
4 | CCC(c1ccc(O)cc1)C(CC)c1ccc(O)c(F)c1 (stereo not drawn) | 65.8% | 92.9% | 75.1% | 93.7% | 103% | 59% | 96.4% | 82.6%
5 | CN(C)C(=O)c1cc2cnc(Nc3ccc(-c4csc5c(=O)cc(N6CCNCC6)oc45)cc3)nc2n1C1CCCC1 | 52.1% | 46.2% | 38.2% | 0.864% (active) | 3.93% (active) | 4.23% (active) | -0.6% (active) | 13.8%
6 | COC(=O)[C@H](C(C)C)n1c(=O)c2cc(OC)c(OC)cc2c2cnc3[nH]ccc3c21 | 14.8% | 21.2% | 75.1% | 61.8% | 26.2% | 41.4% | 62% | 18.4%
7 | CCCCCCNC(=O)Oc1ccc(/C(=C(\C)c2ccccc2)c2ccc(OCCN(CC)CC)cc2)cc1 | 35.5% | 71.8% | 45.6% | 18.8% | 16.1% | 30.2% | 60% | 37.8%
8 | Brc1cccc(-c2nc(-c3ccc4c(c3)OCCO4)co2)c1 | 46.6% [25 µM] | 68.7% [25 µM] | -31.9% [25 µM] (active) | 23% [25 µM] | 37% [25 µM] | 31.8% [25 µM] | 92.1% [25 µM] | 38.5% [25 µM]
9 | CS(CCCCN=C=S)=NC(=O)c1c(F)c(F)c(F)c(F)c1F (stereo not drawn) | 19.1% | 95.7% | 70.8% | 52.6% | 22.8% | 54% | 104% | 55.8%
10 | Cn1c2ccccc2c2c3c(c4c5ccccc5n(CCCCCC#N)c4c21)C(=O)N(O)C3=O | 17.4% | 18.5% | 20.9% | 14% | 7.79% (active) | -19.4% (active) | 25.3% | 16.6%
11 | O=C1C(=O)N(CCCCn2cc(CO)nn2)c2ccccc21 | 98.7% | 115% | 98.9% | 99.7% | 100% | 95.5% | 107% | 101%
12 | CCN(CC)CCC(=O)c1ccc(OC)c2ccccc12 | 29.1% | 79.6% | 102% | 93% | 11.9% | 88.4% | 90.8% | 81.8%
13 | O=C(/C=C/c1ccc(B(O)O)cc1)/C=C/c1ccc(B(O)O)cc1 | 27% | -11.8% (active) | -46.6% (active) | -25.2% (active) | 3.78% (active) | -94.4% (active) | -77.1% (active) | -86.7% (active)
14 | O=C(Nc1nc(-c2ccccc2)cc(-c2ccc(Cl)cc2)n1)c1ccncc1 | 83% | 101% | 96.8% | 90.9% | 84.6% | 87.6% | 102% | 100%
15 | O=C(Cc1ccccc1)c1ccc(Cl)cc1 | 91.1% | 106% | 94.3% | 99% | 95.6% | 93.2% | 99% | 101%
16 | CCN(CC)CCCC(C)N/C(=C1\C(=O)NC(=O)\C1=C(/NC(C)CCCN(CC)CC)c1cccc(OC)c1)c1cccc(OC)c1 (stereo not drawn) | 48.6% | 2.98% (active) | -81.6% (active) | 0.116% (active) | 0.0378% (active) | 2.62% (active) | -89.2% (active) | 1.06% (active)

Row | Compound | growth (T-47D breast) | growth (BT-549 breast) | growth (MDA-MB-435 melanoma) | growth (SW-620 colon) | growth (MCF7 breast) | growth (HCT-116 colon) | growth (HCC-2998 colon) | growth (KM12 colon)
17 | ClC1=C2NC=NC2n2c(nnc2-c2ccc(Cl)cc2)N1 (stereo not drawn) | 90.8% | 101% | 99.9% | 115% | 85.6% | 98.5% | 102% | 99.6%
18 | Cc1ccc2c(c1)n([O-])c1cc(Cl)ccc1[n+]2=O | 93.9% | 108% | 96.8% | 119% | 108% | 84.2% | 120% | 105%
19 | Nc1c(C(=O)Nc2ccccc2)sc2nc3c(cc12)CN(CCc1ccccc1)CC3 | 88.1% | 104% | 102% | 91.3% | 85.8% | 98.3% | 99% | 98.8%
20 | Cn1cc(-c2ccc(-c3cn(C)c4ncccc34)[nH]2)c2cccnc21 | -29.1% (active) | -12% (active) | 86.6% | 24% | 75.2% | 67.3% | 33.3% | 14.6%
21 | COc1cccc(NC(=O)c2sc3nc4c(cc3c2N)CN(Cc2ccccc2)CC4)c1 | 66.1% | 65.5% | 4.27% (active) | 54.4% | 49.5% | 58.1% | 77.3% | 48.2%
22 | CCOC(=O)C(CC)n1c(=O)c2cc(OC)c(OC)cc2c2cnc3[nH]ccc3c21 (stereo not drawn) | 26.1% | 47.6% | 88.2% | 79.9% | 50.1% | 67.9% | 83.4% | 26%
23 | O=C1c2cccnc2C(=O)c2c1c(C(=O)OCCN1CCOCC1)c1ccccn21 | 9.37% (active) | -13.3% (active) | -36% (active) | 6.61% (active) | -45.9% (active) | -1.07% (active) | 10.7% | 22.2%
24 | Nc1nc2c(c3ncccc13)C(c1cccc(Br)c1)Cc1ncccc1-2 (stereo not drawn) | 29.3% | 24.8% | 1.43% (active) | 29.1% | 16.5% | 11.5% | 25.4% | 18.4%
25 | CN(C)CC(=O)Nc1ccc(Cn2nnc3c2C(=O)c2nnn(Cc4ccc(NC(=O)CN(C)C)cc4)c2C3=O)cc1 | -51.7% (active) | -89.7% (active) | -87.5% (active) | -27.3% (active) | -61.6% (active) | -87.7% (active) | -51.2% (active) | -54.6% (active)
26 | Cc1ccc2c(c1)C(=O)/C(=C/c1ccc(OCC(=O)c3ccccc3)cc1)O2 | 77.8% | 112% | 106% | 108% | 88.7% | 93.4% | 125% | 101%
27 | COc1cc(OC)c(/C=C/c2cc[n+](C)c3ccccc23)c(OC)c1 | 9.89% (active) | 24% | 4.33% (active) | 19.8% | 5.4% (active) | 11.4% | 10% | -19.9% (active)
28 | CC#Cc1nc2ccccc2c(=O)[nH]1 | 67.3% | 20.4% | 25.6% | 40.8% | 23.5% | 41.1% | 13.7% | 41.1%
29 | CC(C)(C)c1nn(-c2ccccc2)c2c1CC1(CN2Cc2ccc3c(c2)OCO3)C(=O)c2ccccc2C1=O | 94.6% | 101% | 106% | 101% | 97.9% | 88.9% | 96.9% | 105%
30 | CCN1CCN(Cc2ccc(NC(=O)Nc3nc4ccc(Oc5ccnc(C(=O)NC)c5)cc4s3)cc2C(F)(F)F)CC1 | -27.9% (active) | -69.1% (active) | -36.5% (active) | -52.7% (active) | -39.3% (active) | -66.1% (active) | -33.6% (active) | -61.6% (active)
31 | CS(=O)CCCCCN=C=S (stereo not drawn) | -26.3% (active) | 2.12% (active) | 20.4% | 5.5% (active) | 0.852% (active) | -2.02% (active) | -11.3% (active) | -12.6% (active)
